# Bioassay records from PubChem BioAssay.
# Only some compounds are listed: those with a hit (about 7.5% of all), similar ones and a draw of the others.
# Gal4-VP16 FLuc: VP16 counterscreen qHTS for inhibitors of ROR gamma transcriptional activity. Drosophila S2 Gal4-VP16 UAS-luciferase, luminescence, 20 h. Potency, µM (highest dose often 53.6 µM), without a hit: top-dose activity, negative = inhibition, most hits filed as inhibitors. 310,000 compounds, 3.5% hits. AID 2546, 2010;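 further: Gal4-VP16 expression switched on by copper sulfate through the metallothionein promoter; potency means the concentration at half of the fitted maximal effect; nearly all actives have a fitted effect of over 50% in size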
# ELG1 DNA repair: qHTS screen for small molecules that inhibit ELG1-dependent DNA repair in human embryonic kidney (HEK293T) cells expressing luciferase-tagged ELG1. 330,000 compounds, 2.3% hits. HEK293T ELG1-luciferase reporter, luminescence, 16 h; DNA damage induced by 5-fluorouridine. AID 504467, 2011. Potency, µM (top dose mostly 46.1 µM), for inactives: top-dose activity change, negative = inhibition, most hits filed as inhibitors; further: potency means the concentration at half of the fitted maximal effect; nearly all actives have a fitted effect of over 55% in size
#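 Reporter activity after DNA damage by 5-fluorouridine is monitored. Compound-treated cells incubate 16 hr at 37 °C, then ONE-Glo is added for 30 min before luminescence reading.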
# RORg inh: qHTS for inhibitors of ROR gamma transcriptional activity. Nuclear receptor ROR-gamma (Mus musculus), P51450. Drosophila S2 Gal4-RORgamma UAS-luciferase reporter, 20 h. Potency, µM (titrated, usually from 53.6 µM), without a hit: at the top dose activity change, negative = inhibition, most hits filed as inhibitors. 310,000 compounds, 5.4% hits. AID 2551, 2010; further: potency means the concentration at half of the fitted maximal effect; nearly all actives have a fitted effect of over 60% in size
# Target sequence (P51450 whole entry, looked up, the tested form may be a part): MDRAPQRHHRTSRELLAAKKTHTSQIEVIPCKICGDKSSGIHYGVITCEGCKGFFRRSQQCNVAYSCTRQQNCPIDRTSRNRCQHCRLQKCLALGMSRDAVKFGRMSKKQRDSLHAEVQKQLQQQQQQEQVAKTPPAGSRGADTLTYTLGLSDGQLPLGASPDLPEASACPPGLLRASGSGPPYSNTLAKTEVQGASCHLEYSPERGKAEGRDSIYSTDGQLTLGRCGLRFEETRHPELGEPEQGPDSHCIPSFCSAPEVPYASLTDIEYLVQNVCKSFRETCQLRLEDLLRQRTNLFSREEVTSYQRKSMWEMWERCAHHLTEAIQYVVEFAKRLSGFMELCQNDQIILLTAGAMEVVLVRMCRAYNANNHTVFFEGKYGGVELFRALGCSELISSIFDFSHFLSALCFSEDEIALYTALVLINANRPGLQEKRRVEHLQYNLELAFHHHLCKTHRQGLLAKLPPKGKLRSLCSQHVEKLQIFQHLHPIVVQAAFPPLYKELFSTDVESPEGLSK
#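 Drosophila S2 cells stably expressing Gal4-DBD/mouse RORγ fusion under metallothionein promoter plus UAS-luciferase; compound 1 h, then 700 uM CuSO4 induction for 20 h at ambient temperature; inhibition read as reduced luminescence.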
# TSHR antag: Antagonists of the Thyroid Stimulating Hormone Receptor: HTS campaign. activity change, negative = inhibition, % at 11.5 µM. Thyrotropin receptor (Homo sapiens), P16473. TSHR-expressing cells, TSH-stimulated cAMP HTRF, 2 h; hits give low values. 330,000 compounds, 0.2% hits;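 active means activity change below a set negative limit, meaning inhibition stronger than a set level, cut at about -70% in these data; inconclusive means activity change between two set negative limits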
#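 Competitive HTRF cAMP read-out (cryptate anti-cAMP antibody, cAMP-d2; 30 min, room temperature) in freshly harvested TSHR cells. Compounds added before TSH at EC80 (4nM final), followed by 2 hours' incubation at 37 deg C.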
# B2AR arrestin: qHTS assay of beta-arrestin-biased ligands of beta2-adrenergic receptor; Beta-2 adrenergic receptor (Homo sapiens), P07550; beta-arrestin recruitment to beta2AR, cell-based reporter; Potency, µM (doses to about 46.1 µM), inactives show at the top dose activation, usual class: activators; 330,000 compounds, 0.02% hits;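 further: potency means the concentration at half of the fitted maximal effect; 0% = DMSO controls and full agonism = EC100 isoproterenol or metaproterenol; nearly all actives have a fitted effect of over 65% in size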
# * marks the source's active call; other numbers are inactive results; ? = inconclusive; · = not tested or not shown; ! = not active in a repeat; [ ] = dose if it differs, or a comment. Unless noted, the call rests on the fitted dose curve; in most records, active means well fitted curve in the direction sought with a large enough effect; inconclusive means small, poorly fitted or top-dose-only effect, or another doubt; inactive means no such curve, though single readings can be large; an effect the other way counts as inactive or inconclusive. Unless noted, on the % scale 0 is the no-effect control and ±100 the full control effect.
SMILES,Gal4-VP16 FLuc,ELG1 DNA repair,RORg inh,TSHR antag,B2AR arrestin
O=C(N/N=C/c1cc([N+](=O)[O-])ccc1O)C(O)(c1ccccc1)c1ccccc1,0.89µM*,-7%,0.89µM*,14,0%
NC(=O)COc1ccc(-c2noc(COc3ccccc3[N+](=O)[O-])n2)cc1,2%,?,16%,3,0%
CCCn1c(=S)[nH]c2ccccc2c1=O,7.9µM*,0%,2.8µM*,-7,0%
CC(=O)c1cccc(NC(=O)c2ccc3c(c2)CCCC3)c1,2.8µM*,?,1.4µM*,-131*,0%
CCN(CC)c1ccc(N=Cc2ccc([N+](=O)[O-])o2)cc1,22µM*,6%,?,-14,0%
COc1ccc(-c2nc3ccccc3s2)cc1,?,?,8.9µM*,-11,-1%
CC1CCCN(C(=O)c2ccc(Cl)c(S(=O)(=O)N3CCCCCC3)c2)C1 (centres undefined),·,?,·,-19,0%
CC(C)(C)NC(=S)NCc1ccc2c(c1)OCO2,?,-1%,11µM*,-4,?
COc1ccc(/C=C(\NC(=O)c2ccccc2)C(=O)N/N=C/c2sccc2C)cc1,22µM*,-13%,11µM*,11,0%
Cc1ccc(C2CC(C(F)(F)F)n3nc(C(=O)NCc4c(C)nn(C)c4C)c(Cl)c3N2)cc1 (centres undefined),?,12µM*,-4%,-1,8%
CC(C)CC1OCCC=CC1C (centres undefined),-5%[10 µM],·,-2%[10 µM],·,·
COc1ccccc1N1CCN(C(=S)Nc2ccccc2)CC1,?,?,?,-8,0%
Cc1ccccc1OCc1nc2ccccc2n1C,?,?,20µM*,-7,-1%
COc1ccc(-c2csc(NC(=S)NC(=O)c3cccs3)n2)cc1Br,11µM*,-11%,4.5µM*,-4,0%
COCCNC(=S)NN=C1CCCCC1,?,0%,13µM*,6,?
COc1ccc(Oc2ncc3nc(C)c(=O)n(CCC#N)c3n2)cc1,2%,·,2%,·,·
COCCCN=Cc1c(C)[nH]n(-c2ccc(Br)c(C)c2)c1=O,6.3µM*,?,7.1µM*,-13,-3%
COc1ccc(OCC(=O)N/N=C(\C)c2ccc(OC)cc2)cc1,-3%,-1%,38%,-3,0%
CCC1=NN(C(=O)Cc2ccccc2)C(O)(c2ccncc2)C1 (centres undefined),?,-6%,0%,1,0%
Cc1c(C)c2c(c(C)c1O)CC[C@@](C)(CCC[C@@H](C)CCC[C@@H](C)CCCC(C)C)O2,-1%,·,-13%,·,·
CCOC(C)(C)C,-2%,·,-22%,·,·
CC1=C(C(=O)OC2CCCCC2)C(c2cccs2)n2c(nc3ccccc32)N1 (centres undefined),?,-2%,4.5µM*,1,-1%
COCCNc1nc(-c2ccc(OC)cc2)c(-c2ccc(OC)cc2)s1,-19%,21µM*,11µM*,12,0%
COc1ccc(CCn2c(-c3ccc(C(C)(C)C)cc3)n[nH]c2=S)cc1OC,-18%,?,3.2µM*,-8,-1%
O=C(CN1C(=O)c2ccccc2S1(=O)=O)c1ccc(F)cc1,5µM*,-1%,7.9µM*,-1,0%
SMILES,Gal4-VP16 FLuc,ELG1 DNA repair,RORg inh,TSHR antag,B2AR arrestin
O=C(COC(=O)CNC(=O)c1ccccc1)NCCc1ccccc1,0%,-10%,10µM*,2,0%
CC1(C)CC[C@]2(C(=O)O)CC[C@]3(C)C(=CCC4[C@@]5(C)CC[C@H](O)C(C)(C)C5[C@H](O)C[C@]43C)C2C1 (some centres undefined),-11%,·,-21%,·,·
COc1ccc(/C(C)=N/NC(=O)c2ccc(CSc3cccc4cccnc34)cc2)cc1OC,20%,-9%,16µM*,23,0%
Cc1ccc(C)c(-n2[nH]c3c4c(ccc3c2=O)C(=O)c2ccccc2C4=O)c1,-23%,-5%,6.3µM*,-5,-1%
COC(=O)C/C=C\[C@@H](C)[C@@H](/C=N\OC[C@@H]1O[C@H](c2ccccc2)C=C[C@@H]1Oc1ccc(OC)cc1)OC,17%[10 µM],·,-6%[10 µM],·,·
CSCC[C@H](NC(=O)[C@H](CC(C)C)NC(=O)CNC(=O)[C@H](Cc1ccccc1)NC(=O)[C@H](Cc1ccccc1)NC(=O)[C@H](CCC(N)=O)NC(=O)[C@H](CCC(N)=O)NC(=O)[C@@H]1CCCN1C(=O)[C@H](CCCCN)NC(=O)[C@@H]1CCCN1C(=O)[C@@H](N)CCCN=C(N)N)C(N)=O,-10%,·,11%,·,·
CC(NC(=O)C12CC3CC(CC(C3)C1)C2)C(=O)NN=Cc1ccc([N+](=O)[O-])o1 (centres undefined),·,-24%,·,-6,-1%
O=S(=O)(Nc1cccc(-c2ccc(N3CCCCCC3)nn2)c1)c1ccc(F)cc1,-13%,?,19%,-83*,-1%
CCN(C(=O)CN1C(=O)COc2ccc(S(=O)(=O)N3CCOCC3)cc21)c1ccc(OC)cc1,4%,22%,-42%,-140*,-1%
Cc1ccc2c(=O)c3ccccc3n(CCCN)c2c1C,16µM*!,·,11µM*!,·,·
Cc1cccc(C(=O)n2c(=S)nc3ccccn32)c1,3.2µM*,?,2.5µM*,8,0%
COc1ccc(/C=C(\C#N)C(=O)N=CN(C)C)cc1,5%,?,22%,-8,0%
Nc1nc(=S)n(-c2ccccc2)[nH]1,1%,10%,?,27,0%
CCOc1ccc(NC(=O)C2CCCN(S(C)(=O)=O)C2)cc1 (centres undefined),5%,3%,9%,5,-1%
COc1cc([N+](=O)[O-])ccc1NC(=O)Cc1ccccc1,-2%,-3%,15%,-16,0%
S=c1[nH]nc(-c2cccs2)n1/N=C/c1cn(-c2ccccc2)nc1-c1cccs1,?,?,7.9µM*,-6,0%
CC(=O)OCC1OC(C#Cc2ccccc2)C=CC1O (centres undefined),3%[10 µM],·,6%[10 µM],·,·
Cc1sc2ncnc(NCc3ccco3)c2c1C,20µM*,?,19%,-9,0%
Cc1[nH]n(-c2ccccc2)c(=O)c1C=Nc1cnc2ccccc2c1,-10%,3%,-41%,-1,0%
CS(=O)(=O)c1ccc2nc(NC(=O)c3ccccc3)sc2c1,?,?,11µM*,1,0%
CC(C)(C)c1ccc(C(=O)NC(=S)NNC(=O)COc2ccccc2)cc1,2.8µM*,?,2.5µM*,-7,0%
Cc1cc2nc(-c3ccc[nH]c3=O)[nH]c2cc1C,6.3µM*,?,7.9µM*,5,0%
CSCC[C@H](NC(=O)[C@H](Cc1c[nH]c2ccccc12)NC(=O)CNC(=O)[C@H](Cc1ccc(O)cc1)NC(=O)[C@H](C)NC(=O)[C@H](CCC(=O)O)NC(=O)[C@H](CCC(=O)O)NC(=O)[C@H](CCC(=O)O)NC(=O)[C@H](CCC(=O)O)NC(=O)[C@H](CCC(=O)O)NC(=O)[C@H](CC(C)C)NC(=O)[C@H](Cc1c[nH]c2ccccc12)NC(=O)[C@@H]1CCCN1C(=O)CNC(=O)[C@@H]1CCC(=O)N1)C(=O)N[C@@H](CC(=O)O)C(=O)N[C@@H](Cc1ccccc1)C(=O)NCC(=O)O,6%,·,1%,·,·
c1cncc(-c2cc(-n3ccnc3)ncn2)c1,2%,·,15%,·,·
CCCCCN(CCCCC)C(=O)[C@H](CCC(=O)O)NC(=O)[C@H](Cc1ccc(OP(=O)(O)O)cc1)NC(C)=O,-1%,·,12%,·,·
O=C(O)c1cccc(NC2=Nc3cccc4cccc2c34)c1,17%,?,15%,-13,0%
O=C(N/N=C/c1ccc(OC(=O)c2ccccc2)c([N+](=O)[O-])c1)c1ccc(O)cc1,?,-7%,8.9µM*,-11,?
